This passage reports inhibition results from ChEMBL document CHEMBL1961873, “Compounds: GSK PKIS; Assays: Nanosyn kinase panel” (2012).

Structures are written as SMILES.

Chain of Serine/threonine-protein kinase 10 (Homo sapiens) (O94804 whole entry, looked up): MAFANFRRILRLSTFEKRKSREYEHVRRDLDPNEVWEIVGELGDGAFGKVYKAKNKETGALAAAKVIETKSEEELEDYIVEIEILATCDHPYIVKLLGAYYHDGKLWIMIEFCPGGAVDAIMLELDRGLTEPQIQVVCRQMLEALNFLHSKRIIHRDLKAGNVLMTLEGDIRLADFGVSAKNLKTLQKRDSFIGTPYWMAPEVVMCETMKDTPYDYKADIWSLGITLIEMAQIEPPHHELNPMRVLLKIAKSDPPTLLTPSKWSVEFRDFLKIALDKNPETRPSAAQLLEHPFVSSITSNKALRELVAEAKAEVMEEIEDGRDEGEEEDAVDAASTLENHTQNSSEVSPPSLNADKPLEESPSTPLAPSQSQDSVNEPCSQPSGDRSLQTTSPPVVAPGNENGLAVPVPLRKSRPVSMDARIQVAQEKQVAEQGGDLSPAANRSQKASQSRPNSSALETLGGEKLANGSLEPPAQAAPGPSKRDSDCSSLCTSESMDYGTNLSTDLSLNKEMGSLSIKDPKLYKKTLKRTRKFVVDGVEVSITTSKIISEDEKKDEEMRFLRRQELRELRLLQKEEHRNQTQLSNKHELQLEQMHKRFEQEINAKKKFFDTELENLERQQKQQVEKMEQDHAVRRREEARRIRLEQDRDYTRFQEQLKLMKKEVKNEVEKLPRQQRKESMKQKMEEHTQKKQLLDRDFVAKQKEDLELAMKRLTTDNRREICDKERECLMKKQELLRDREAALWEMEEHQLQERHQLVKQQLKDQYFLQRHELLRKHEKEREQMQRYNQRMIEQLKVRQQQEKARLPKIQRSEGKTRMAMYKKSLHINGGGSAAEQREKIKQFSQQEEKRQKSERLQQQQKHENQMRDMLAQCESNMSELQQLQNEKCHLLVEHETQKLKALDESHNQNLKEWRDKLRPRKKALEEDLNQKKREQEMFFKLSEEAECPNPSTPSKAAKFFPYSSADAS

The first experiment addresses Serine/threonine-protein kinase 10 (Homo sapiens) (UniProt O94804). The following applies: at 0.1 µM.
`NC(=O)c1ccc(Oc2nccc(-c3c(-c4ccc(F)cc4)ncn3C3CCNCC3)n2)cc1`: the inhibition came out at 7.75%.
The same measure, in the same setting: with `Fc1ccc(-c2ncn(CCCN3CCOCC3)c2-c2ccncc2)cc1` the figure was 1.1%; with `COc1cccc(/C=N/Nc2ncnc3c2cnn3-c2cccc(OC)c2)c1`, 5.31%; with `N#Cc1ccc(Oc2nccc(-c3c(-c4ccc(F)cc4)ncn3C3CCNCC3)n2)cc1`, 6.19%.
On the same count and under the same terms, with `COc1ccc(-c2ccc3c(NC(=O)C4CC4)n[nH]c3n2)cc1` the figure was 4.51%; with `O=C(Nc1n[nH]c2cc(-c3ccccc3)ccc12)C1CC1`, 4.04%; with `COC(=O)Nc1nc2ccc(Sc3ccc(NC(=O)Nc4cc(C(F)(F)F)ccc4F)cc3)cc2[nH]1`, 18.9%.
Same read-out and setting: with `CN(c1ccc(NC(=O)Nc2c(Cl)cccc2Cl)cc1)c1ccnc(Nc2cccc(CS(C)(=O)=O)c2)n1` the figure was 90.8%; with `O=C1Nc2ccc(I)cc2C1=Cc1cc(Br)c(O)c(Br)c1`, 4.81%.
For `Clc1ccc(CNc2nccc(-c3cnn4ncccc34)n2)cc1`, the inhibition came to 2.66%.
Consider `C/C(Nc1ccc(S(N)(=O)=O)cc1)=C1/C(=O)Nc2ccccc21`, for which the inhibition stood at 0.97%.
In the case of `CCc1nccc2c1nc(-c1nonc1N)n2CC`, the inhibition was -0.01%.
With `NC(=O)c1cc(-c2ccncc2)cc(-c2ccccc2)c1N`, the inhibition stood at 6.67%.
`COc1cc(Nc2ncc(-c3ccccc3)o2)cc(OC)c1OC`: the inhibition stood at 1.37%.
Same read-out and setting: with `NS(=O)(=O)c1ccc(N/N=C2\C(=O)Nc3ccc(-c4cnco4)cc32)cc1` the figure was 2.55%; with `COc1cc2ncn(-c3cc(OCCc4ccccc4)c(C(N)=O)s3)c2cc1OC`, 25%.
Still for that read-out and setting: with `Cc1nnc(-c2ccc(C)c(-c3ccc(C(=O)NCc4ccc(Cl)cc4)cc3)c2)o1` the figure was 2.71%.
The same measure, in the same setting: with `C#Cc1cccc(Nc2ncnc3ccc(OCCCCNCCS(C)(=O)=O)cc23)c1` the figure was 23.4%; with `COc1cccc(-n2cnc3c(N/N=C/c4ccncc4)ncnc32)c1`, 4.49%.
For `COc1ccc2cc(-c3c(-c4ccncc4)nc(-c4ccc(S(C)(=O)=O)cc4C)n3C)ccc2c1`, the inhibition turned out to be 43.9%.
Take `COc1ccc2ncn(-c3cc(O[C@H](C)c4ccccc4Cl)c(C(N)=O)s3)c2c1`: the inhibition is 20.3%.
Turning to `O=C1NC(=O)C(c2cccc(Cl)c2)=C1Nc1ccc(Cl)c(C(=O)O)c1`, the inhibition was found to be 4.75%.
`CN1CCN(CCCNc2nc3ccc(Oc4ccc(NC(=O)Nc5cc(C(F)(F)F)ccc5F)cc4)cc3[nH]2)CC1`: the inhibition turned out to be 15.9%.
Still for that read-out and setting: with `C[C@@H](Oc1cc(-n2cnc3ccc(OC4CCN(C)CC4)cc32)sc1C(N)=O)c1ccccc1Cl` the figure was 50.1%; with `c1ccc(Oc2ccc(Nc3ncc(-c4ccccc4)o3)cc2)cc1`, 0.49%; with `CN(C)CCCNc1nccc(-c2c(-c3ccc(F)cc3)nn3cc(C(F)(F)F)ccc23)n1`, 2.34%.
Consider `COc1cc2ncn(-c3cc(OCc4ccccc4C(F)(F)F)c(C(C)=O)s3)c2cc1OC`, for which the inhibition is 10.5%.
For `COc1ccc2cc(-c3c(-c4ccncc4)nc(-c4ccc([S+](C)[O-])cc4C)n3C)ccc2c1` (stereo not drawn), the inhibition was determined as 52.4%.
For `Fc1ccc(-c2ncn(C3CCNCC3)c2-c2ccnc(Oc3ccc4c(c3)OCO4)n2)cc1`, the inhibition was found to be 8.13%.
Consider `NC(=O)c1cc(-c2ccc(F)cc2)cc(-c2ccncc2)c1N`, for which the inhibition turned out to be 6.15%.
For `CCC(=O)Nc1ccc(C)c(-c2ccc(C(=O)NCC3CC3)cc2)c1`, the inhibition worked out at 1.74%.
Still for that read-out and setting: with `c1ccc(-c2n[nH]cc2-c2ccnc(-c3ccc(OCCN4CCOCC4)cc3)c2)nc1` the figure was 3.53%; with `O=C(NCC1CC1)c1ccc(-c2cccc(C(=O)NC3CC3)c2)cc1`, 3.1%.
On the same count and under the same terms, with `NC(=O)Cc1ccccc1Oc1nccc(-c2c(-c3ccc(F)cc3)ncn2C2CCNCC2)n1` the figure was 3.78%.

The target is the same in a further experiment. The following applies: at 1 µM.
Take `NC(=O)c1ccc(Oc2nccc(-c3c(-c4ccc(F)cc4)ncn3C3CCNCC3)n2)cc1`: the inhibition came out at 8.82%.
Take `Fc1ccc(-c2ncn(CCCN3CCOCC3)c2-c2ccncc2)cc1`: the inhibition came to 3.83%.
In the case of `COc1cccc(/C=N/Nc2ncnc3c2cnn3-c2cccc(OC)c2)c1`, the inhibition was 6.35%.
The same measure, in the same setting: with `N#Cc1ccc(Oc2nccc(-c3c(-c4ccc(F)cc4)ncn3C3CCNCC3)n2)cc1` the figure was 8.89%; with `COc1ccc(-c2ccc3c(NC(=O)C4CC4)n[nH]c3n2)cc1`, 8.53%; with `O=C(Nc1n[nH]c2cc(-c3ccccc3)ccc12)C1CC1`, 19.9%.
With `COC(=O)Nc1nc2ccc(Sc3ccc(NC(=O)Nc4cc(C(F)(F)F)ccc4F)cc3)cc2[nH]1`, the inhibition turned out to be 72.7%.
On to `CN(c1ccc(NC(=O)Nc2c(Cl)cccc2Cl)cc1)c1ccnc(Nc2cccc(CS(C)(=O)=O)c2)n1`, for which the inhibition is 86.5%.
As to `O=C1Nc2ccc(I)cc2C1=Cc1cc(Br)c(O)c(Br)c1`, the inhibition turned out to be 7.92%.
Same read-out and setting: with `Clc1ccc(CNc2nccc(-c3cnn4ncccc34)n2)cc1` the figure was 6.27%; with `C/C(Nc1ccc(S(N)(=O)=O)cc1)=C1/C(=O)Nc2ccccc21`, 9.28%.
Consider `CCc1nccc2c1nc(-c1nonc1N)n2CC`, for which the inhibition was 3.09%.
Same read-out and setting: with `NC(=O)c1cc(-c2ccncc2)cc(-c2ccccc2)c1N` the figure was 9.99%; with `COc1cc(Nc2ncc(-c3ccccc3)o2)cc(OC)c1OC`, 11.1%.
Turning to `NS(=O)(=O)c1ccc(N/N=C2\C(=O)Nc3ccc(-c4cnco4)cc32)cc1`, the inhibition was found to be 8.33%.
With `COc1cc2ncn(-c3cc(OCCc4ccccc4)c(C(N)=O)s3)c2cc1OC`, the inhibition amounted to 66.7%.
Same read-out and setting: with `Cc1nnc(-c2ccc(C)c(-c3ccc(C(=O)NCc4ccc(Cl)cc4)cc3)c2)o1` the figure was 6.75%; with `C#Cc1cccc(Nc2ncnc3ccc(OCCCCNCCS(C)(=O)=O)cc23)c1`, 75.4%; with `COc1cccc(-n2cnc3c(N/N=C/c4ccncc4)ncnc32)c1`, 16.3%.
Same read-out and setting: with `COc1ccc2cc(-c3c(-c4ccncc4)nc(-c4ccc(S(C)(=O)=O)cc4C)n3C)ccc2c1` the figure was 95.3%; with `COc1ccc2ncn(-c3cc(O[C@H](C)c4ccccc4Cl)c(C(N)=O)s3)c2c1`, 59.1%; with `O=C1NC(=O)C(c2cccc(Cl)c2)=C1Nc1ccc(Cl)c(C(=O)O)c1`, 6.92%.
Same read-out and setting: with `CN1CCN(CCCNc2nc3ccc(Oc4ccc(NC(=O)Nc5cc(C(F)(F)F)ccc5F)cc4)cc3[nH]2)CC1` the figure was 53%.
Consider `C[C@@H](Oc1cc(-n2cnc3ccc(OC4CCN(C)CC4)cc32)sc1C(N)=O)c1ccccc1Cl`, for which the inhibition came to 81.4%.
Consider `c1ccc(Oc2ccc(Nc3ncc(-c4ccccc4)o3)cc2)cc1`, for which the inhibition came out at 2.71%.
The same measure, in the same setting: with `CN(C)CCCNc1nccc(-c2c(-c3ccc(F)cc3)nn3cc(C(F)(F)F)ccc23)n1` the figure was 7.46%; with `COc1cc2ncn(-c3cc(OCc4ccccc4C(F)(F)F)c(C(C)=O)s3)c2cc1OC`, 42.8%; with `COc1ccc2cc(-c3c(-c4ccncc4)nc(-c4ccc([S+](C)[O-])cc4C)n3C)ccc2c1` (stereo not drawn), 97.3%.
`Fc1ccc(-c2ncn(C3CCNCC3)c2-c2ccnc(Oc3ccc4c(c3)OCO4)n2)cc1`: the inhibition amounted to 7.17%.
On the same count and under the same terms, with `NC(=O)c1cc(-c2ccc(F)cc2)cc(-c2ccncc2)c1N` the figure was 5.86%; with `CCC(=O)Nc1ccc(C)c(-c2ccc(C(=O)NCC3CC3)cc2)c1`, 5.36%; with `c1ccc(-c2n[nH]cc2-c2ccnc(-c3ccc(OCCN4CCOCC4)cc3)c2)nc1`, 6.24%.
With `O=C(NCC1CC1)c1ccc(-c2cccc(C(=O)NC3CC3)c2)cc1`, the inhibition was -0.77%.
The same measure, in the same setting: with `NC(=O)Cc1ccccc1Oc1nccc(-c2c(-c3ccc(F)cc3)ncn2C2CCNCC2)n1` the figure was 5.45%.
